rCAG RNA binder – binds r(CAG) RNA repeats. 1.3% of 370,000 active. inhibition, % at 3 µM. r(CAG) RNA repeat, TO-PRO-1 dye displacement fluorescence;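 active = inhibition above the plate cutoff, the mean of all test compounds on that plate plus 3 SD, cut at about 35% in these data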;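 also: higher means more dye released from RNA so lower well fluorescence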
MsrA act – activates bovine MsrA enzyme; 0.3% of 360,000 active; AID 602163; activation, % at 10.6 µM; purified bovine MsrA, absorbance read-out; in the data active = activation above about 7.5%
MsrA inhibitor – inhibits bovine methionine sulfoxide reductase A | purified bovine MsrA, absorbance read-out | inhibition, % at 15.5 µM | 0.75% of 360,000 active; in the data active = inhibition above about 4.5%
sPLA2-III inh – Inhibits HGIII-sPLA2 liposome hydrolysis, primary screen; 0.56% of 370,000 active; inhibition, % at 12.2 µM; Q9NZ20; QFRET BODIPY PC-A2 liposome hydrolysis, fluorescence;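 active = inhibition above mean plus 3 SD of compounds lying within the high and low control bounds, cut at about 19% in these data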
Target sequence (Q9NZ20 whole entry, looked up): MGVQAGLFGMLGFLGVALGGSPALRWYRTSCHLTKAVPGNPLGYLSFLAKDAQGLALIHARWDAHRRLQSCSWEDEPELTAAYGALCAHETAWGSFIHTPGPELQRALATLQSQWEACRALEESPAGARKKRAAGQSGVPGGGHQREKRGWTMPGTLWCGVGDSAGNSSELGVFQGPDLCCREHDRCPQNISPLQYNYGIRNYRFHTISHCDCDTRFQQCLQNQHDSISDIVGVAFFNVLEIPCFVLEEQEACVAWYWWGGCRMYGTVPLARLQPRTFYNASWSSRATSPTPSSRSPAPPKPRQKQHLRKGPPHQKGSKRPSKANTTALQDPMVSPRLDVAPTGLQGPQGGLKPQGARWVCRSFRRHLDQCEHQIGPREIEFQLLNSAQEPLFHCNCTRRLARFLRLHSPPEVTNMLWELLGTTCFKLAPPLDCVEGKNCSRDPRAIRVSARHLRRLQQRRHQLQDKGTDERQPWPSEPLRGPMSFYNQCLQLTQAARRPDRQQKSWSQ
rCAG bind conf – r(CAG) RNA repeat binding, confirmation. TO-PRO-1 dye displacement fluorescence. 70% of 4,300 active. inhibition, % at 3 µM. shares compounds with rCAG RNA binder;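 active = inhibition above a per-plate cutoff, the mean inhibition of sample wells plus 3 SD, cut at about 35% in these data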;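 also: loss of TO-PRO-1 fluorescence as compound displaces dye from 1x1 AA loop RNA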
DNA CAG counter – counter-screen for rCAG RNA binders: DNA CAG dye complex inhibitors | d(CAG) DNA oligo TO-PRO-1 dye displacement, fluorescence | 94% of 4,300 active | AID 652068 | inhibition, % at 3 µM | shares compounds with rCAG RNA binder;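 active = inhibition above its plate's cutoff, the mean test-well inhibition plus 3 SD, cut at about 4.8% in these data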;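 also: hits displace the dye from DNA and so lower well fluorescence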
Hits are given with their value; - = inactive; . = not tested or not shown. Hits are enriched below; roughly 2.8% of the tested compounds scored in any of these assays.

SMILES	rCAG RNA binder	MsrA act	MsrA inhibitor	sPLA2-III inh	rCAG bind conf	DNA CAG counter
Cc1ccc(Cc2nnc(SCC(=O)Nc3c(C)cccc3C)[nH]c2=O)cc1	-	-	-	-	.	.
CC(C)(C)c1ccc(-c2nnc(SCC(=O)Nc3ccc(S(=O)(=O)Nc4nccs4)cc3)n2-c2ccc(Cl)cc2)cc1	61	.	.	-	62	26
Cc1ccc([C@@H]2CC=C(C(=O)O)CN2S(=O)(=O)c2ccccc2C)cc1	-	-	-	-	.	.
Cc1cc(=O)n2nc(N3CCCC3C(=O)Nc3ccccc3C)sc2n1 (configuration not stated)	-	-	-	-	.	.
CC(=O)Nc1ccc(S(=O)(=O)CC(=O)CS(=O)(=O)c2ccc(NC(C)=O)cc2)cc1	39.1	-	-	-	-	-
CCOc1ccccc1Nc1nc(-c2sc(NC(=O)c3ccco3)nc2C)cs1	-	-	-	-	.	.
Cc1ccc(C(=O)Nc2cc(S(=O)(=O)N3CCOCC3)ccc2N2CCCC2)cc1	-	-	-	-	.	.
COC(=O)COc1ccc(C2Nc3c(Cl)ccc(C(=O)O)c3C3C=CCC32)cc1 (configuration not stated)	76	-	-	-	49	17
O=C(O)COc1ccc(/C=N/NC(=O)c2cn(-c3ccccc3)nc2-c2ccccc2)cc1	42.8	-	-	-	34.6	10.5
CC(=O)N1CCN(C(=O)CCn2nnc3ccccc32)CC1	-	.	.	-	.	.
Cc1cc(C=C2C(=O)c3ccccc3C2=O)c(C)n1-c1cccc(C(=O)O)c1	56.5	-	-	-	50.8	14.6
COc1cc(/C=C(\CC(=O)O)c2nc3ccccc3s2)ccc1OCC(=O)Nc1ccccc1F	59	-	-	-	62	23
CC1(Cc2ccc(Cl)cc2)C(=O)Nc2ccc(S(=O)(=O)NC3CCCCC3)cc21 (configuration not stated)	-	-	-	-	.	.
O=C(CCn1nnc2ccccc21)Nc1nnc(-c2ccccc2F)s1	-	-	-	-	.	.
Cc1ccc([C@H]2C(C(=O)O)=CC[C@@H](c3ccc(Cl)cc3)N2S(=O)(=O)c2ccccc2C)cc1	.	-	.	.	.	.
Cc1cc(/C=C(\C#N)C(=O)NCc2ccco2)c(C)n1-c1cccnc1	-	-	-	-	.	.
COc1cc2cc3c(N)c(C(=O)Nc4sc(C)c(C)c4C#N)sc3nc2cc1OC	53	-	-	-	61	31
CCSc1nc2sc3c(c2c(=O)n1-c1ccccc1)CCN(C)C3	-	-	-	-	.	.
CC(C)(C)NC(=O)NC(=O)CN1CCN(Cc2ccccc2)CC1	-	-	-	-	.	.
CC(C)c1ccc(/C=N/n2c(-c3ccccc3)n[nH]c2=S)cc1	39	-	-	-	46	13
O=C(Nc1ccc2c(c1)OCO2)c1cncc(Br)c1	-	-	-	-	.	.
CCOc1ccc(Oc2ccc(NS(=O)(=O)c3cc(C(=O)O)ccc3Cl)cc2)cc1	38.3	-	-	-	38.7	10.9
O=C(NCc1ccncc1)[C@@H]1CCCN1C(=O)[C@H]1CCCN1C(=O)c1c(F)cccc1F	-	-	-	-	.	.
Cc1onc(-c2ccccc2Cl)c1C(=O)Nc1ccc(S(=O)(=O)Nc2nccs2)cc1	41	-	-	-	37	13
CCCOc1ccc(C2C3=C(Nc4nc(N)[nH]c(=O)c42)c2ccccc2C3=O)cc1 (configuration not stated)	71	-	-	-	57	37
SMILES	rCAG RNA binder	MsrA act	MsrA inhibitor	sPLA2-III inh	rCAG bind conf	DNA CAG counter
O=C(Nc1nnc(SCc2ccccc2)s1)c1cccc([N+](=O)[O-])c1	36	-	-	-	-	6.0
NC(=O)C1CCN(C(=O)CCC(=O)N2CCOc3ccc(Cl)cc32)CC1	-	-	-	-	.	.
COc1cccc(C(=O)OCC(=O)NC23CC4CC(CC(C4)C2)C3)c1	-	-	-	-	.	.
O=C(NNC(=O)[C@H]1CC=CC[C@H]1C(=O)O)c1ccc(Cl)cc1Cl	-	-	-	-	.	.
O=C(COc1ccccc1[N+](=O)[O-])Nc1cc(Cl)ccc1C(=O)O	-	-	-	-	.	.
COc1cc(/C=C2\SC(=S)N(NC(=O)c3ccccc3OC)C2=O)ccc1O	58	-	-	-	51	19
CC1(C(=O)NS(=O)(=O)c2ccc3ccccc3c2)CCN1C(=O)Cc1ccc(Cl)cc1Cl (configuration not stated)	52	-	-	-	54	18

Screens as filed in PubChem BioAssay.
